This note sets out measurements from PubChem BioAssay (NCI).

This is part of a sample that, as a whole, favours compounds with a hit. Of some 83,000 tested, about 20% had one in any assay.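 48-hour exposure, single concentration, 96-well plates; percent growth endpoint where 0 means no net growth. Active: below 10.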 Activity calls are given as the source filed them.

The test relates to NCI-H460 lung. Briefly: NCI-60 one-dose screen, 48 h (100 = growth as untreated, 0 = no growth, -100 = all killed). The following applies: 10 µM.
As for `COC(=O)CC1CC1C1Cc2c(nc(N(C)S(C)(=O)=O)nc2C(C)C)-c2ccc(F)cc21` (stereo not drawn), the growth was 94.6% (inactive).

`CN1CCN(c2ccc(Nc3nc(N4CCN(S(=O)(=O)c5ccc(Cl)cc5)CC4)c4sccc4n3)cc2)CC1`: the growth was -70.6% (active).

As for `Cc1ccc(-c2ccc(SCC(=O)Nc3ccc(Cl)c(C(F)(F)F)c3)nn2)cc1`, the growth was 13.8% (inactive).

With `Oc1ccc(/C=C2\CCCc3cc4ccc(O)cc4[o+]c32)c(O)c1`, the growth is 19.8% (inactive).

`O=C(Nc1ccc(F)c(Cl)c1)c1cc(-c2ccc(F)cc2F)ccc1O`: the growth is 0.118% (active).

Consider `CCN1CCN(c2ccc(NC(=O)Nc3ccc4c(c3F)CCN4c3ccnc(C(=O)NC)c3)cc2C(F)(F)F)CC1`, for which the growth was -87.6% (active).

With `O=C(CS(=O)(=O)c1oc(-c2ccc(Cl)cc2)nc1S(=O)(=O)c1ccccc1)N1CCCC1`, the growth is 73.3% (inactive).

As to `C=C(C)[C@@H]1CC[C@]2(C)[C@H](CC=C3[C@@H]4CC(C)(C)CC[C@]4(C(=O)N4CCOCC4)CC[C@]32C)[C@@]1(C)CCCN`, the growth is -77.5% (active).

With `COc1ccccc1C(=O)NNC(=O)CSc1nc2c(c(=O)[nH]1)CCCC2`, the growth was 111% (inactive).

For the compound `Cc1ccc(/C(N)=N/c2sc(-c3ccccc3)nc2-c2ccccc2)cc1`, the growth is 76.5% (inactive).

For `O=C(COc1ccc(NC(=O)Nc2ccc(Cl)cc2)cc1)N=Nc1c(O)[nH]c2ccc([N+](=O)[O-])cc12`, the growth was 17.5% (inactive).

For `COc1cc(/C=C/C(=O)c2cc(OC)c(OC)c(OC)c2)ccc1Oc1nc(Nc2ccc(F)cc2)nc(N(C)C)n1`, the growth is -23% (active).

With `Cc1ccc(CSc2nc(-c3ccc(F)cc3)c(C#N)c(=O)[nH]2)cc1`, the growth was 109% (inactive).

For `CCCn1c(O)c(N=Nc2nc(-c3cc4ccccc4oc3=O)cs2)c2cc(Br)ccc21`, the growth is 110% (inactive).

Turning to `CN1CCN(Cc2ccc(NC(=O)c3cncc(C#Cc4cnc5ccc(N[C@@H]6CCOC6)nn45)c3)cc2C(F)(F)F)CC1`, the growth was -30% (active).

For the compound `c1ccc(C(=C(c2ccc(OCCN3CCCCC3)cc2)c2ccc(OCCN3CCCCC3)cc2)C2CCCC2)cc1`, the growth is -55.4% (active).

For `Cc1ccc(-c2cc(C(=O)N=Nc3c(O)[nH]c4ccccc34)c3ccccc3n2)cc1`, the growth was -35.8% (active).

For the compound `N#Cc1c(NC(=O)c2ccc(C(F)(F)F)cc2)sc2c1CCC(=O)C2`, the growth was 0.648% (active).

For `CCOC(=O)C1NN(c2ccc(S(N)(=O)=O)cc2)c2nc3nc(-c4cccs4)cc(-c4cccs4)c3c(=O)n21` (stereo not drawn), the growth is 77.6% (inactive).

Regarding `Cc1ccc(-c2cc(C(=O)N=Nc3c(O)[nH]c4ccc(Br)cc34)c3ccccc3n2)cc1`, the growth was 47.3% (inactive).

Turning to `CC1(c2ccccc2)NC(=O)N(CC(=O)Nc2ccc(C(=O)/C=C/c3ccc(Cl)cc3)cc2)C1=O` (stereo not drawn), the growth is 21.5% (inactive).

Regarding `O=C(N/N=C/c1ccc(-c2cccc([N+](=O)[O-])c2)o1)c1[nH]c2ccc(Br)cc2c1-c1ccccc1`, the growth was 9.61% (active).

`CN(C)c1ccc(/C=C/c2nc3ccccc3c(=O)n2CC(=O)Nc2ccc(Cl)cc2)cc1`: the growth is 44.6% (inactive).

In the case of `CCCSc1nc(NC2CC2)c(C#N)c(-c2ccc(OC)cc2)n1`, the growth was 85.6% (inactive).

In the case of `C=C1CCC2C3(C)COC(c4c(F)cccc4F)OC3CCC2(C)C1CC(O)C1=CCOC1=O` (stereo not drawn), the growth was 89.2% (inactive).

Regarding `O=C(N=Nc1c(O)[nH]c2ccc(Br)cc12)c1ccc2nc(-c3ccccc3)[nH]c2c1`, the growth is -73.5% (active).

As to `CS(=O)(=O)Nc1ccc(-c2ccc3c(c2)ncn3-c2ccc(NC(=O)Nc3ccc(Br)cc3)cc2)cc1`, the growth is 2.98% (active).

As for `COC1=C[C@@]23CCC(=O)N2CCc2cc4c(cc2[C@H]3[C@H]1OC(=O)C(C)(C)O)OCO4`, the growth is 115% (inactive).

For `Cc1cc(C)nc(/N=C(\N)Nc2ccc(S(=O)(=O)Nc3nc(C)cc(C)n3)cc2)n1`, the growth was 116% (inactive).

Turning to `CC(=O)NS(=O)(=O)c1ccc(NC(=O)CSC2=NC(c3ccccc3)C(C(C)=O)=C(C)N2)cc1` (stereo not drawn), the growth is 121% (inactive).

On to `COc1cc2c3c(n(CCCNCCO)c(=O)c2cc1OC)-c1nc2c(cc1C3=O)OCO2`, for which the growth is -43.9% (active).

As for `C/C(=C\CC/C=C(\C)CC/C=C(\C)CC[C@@H](O)C(C)(C)O)CC/C=C(\C)CC[C@@H](O)C(C)(C)O`, the growth was 32% (inactive).

For the compound `C=CC(=O)Nc1nc(-c2cccc(NS(=O)(=O)c3cccc4c(N(C)C)cccc34)c2)cs1`, the growth is -32.8% (active).
